Laboratory results: paper PMC11062922 (Nature Chemical Biology, 2023)
Read-outs that look alike come from different tables or passages of the source.

Legend:
[1] = test system: IGF1R; set-up: species or system human, MV4-11 + K-562 + COLO205 + SK-N-BE2 + OVCAR-8; conditions: read-out: apparent Kd, compound concentrations: 100 nM and 1000 nM (sheet 'Samples'), n = 1
[2] = test system: INSR; set-up: species or system human, MV4-11 + K-562 + COLO205 + SK-N-BE2 + OVCAR-8; conditions: read-out: apparent Kd, compound concentrations: 100 nM and 1000 nM (sheet 'Samples'), n = 1
[3] = test system: NEK2; set-up: species or system human, MV4-11 + K-562 + COLO205 + SK-N-BE2 + OVCAR-8; conditions: read-out: apparent Kd, compound concentrations: 100 nM and 1000 nM (sheet 'Samples'), n = 1
[4] = test system: BMPR1A; set-up: species or system human, MV4-11 + K-562 + COLO205 + SK-N-BE2 + OVCAR-8; conditions: read-out: apparent Kd, n = 1
[5] = test system: BRAF; set-up: species or system human, MV4-11 + K-562 + COLO205 + SK-N-BE2 + OVCAR-8; conditions: read-out: apparent Kd, compound concentrations: 100 nM and 1000 nM (sheet 'Samples'), n = 1
[6] = test system: DCK; set-up: species or system human, MV4-11 + K-562 + COLO205 + SK-N-BE2 + OVCAR-8; conditions: read-out: apparent Kd, compound concentrations: 100 nM and 1000 nM (sheet 'Samples'), n = 1
[7] = test system: ERBB3; set-up: species or system human, MV4-11 + K-562 + COLO205 + SK-N-BE2 + OVCAR-8; conditions: read-out: apparent Kd, compound concentrations: 100 nM and 1000 nM (sheet 'Samples'), n = 1
[8] = test system: FECH; set-up: species or system human, MV4-11 + K-562 + COLO205 + SK-N-BE2 + OVCAR-8; conditions: read-out: apparent Kd, compound concentrations: 100 nM and 1000 nM (sheet 'Samples'), n = 1
[9] = test system: LIMK2; set-up: species or system human, MV4-11 + K-562 + COLO205 + SK-N-BE2 + OVCAR-8; conditions: read-out: apparent Kd, n = 1
[10] = test system: MAP2K3; set-up: species or system human, MV4-11 + K-562 + COLO205 + SK-N-BE2 + OVCAR-8; conditions: read-out: apparent Kd, compound concentrations: 100 nM and 1000 nM (sheet 'Samples'), n = 1
[11] = test system: MAP3K12; set-up: species or system human, MV4-11 + K-562 + COLO205 + SK-N-BE2 + OVCAR-8; conditions: read-out: apparent Kd, compound concentrations: 100 nM and 1000 nM (sheet 'Samples'), n = 1
[12] = test system: MAP3K2; set-up: species or system human, MV4-11 + K-562 + COLO205 + SK-N-BE2 + OVCAR-8; conditions: read-out: apparent Kd, compound concentrations: 100 nM and 1000 nM (sheet 'Samples'), n = 1
[13] = test system: MAP3K5; set-up: species or system human, MV4-11 + K-562 + COLO205 + SK-N-BE2 + OVCAR-8; conditions: read-out: apparent Kd, compound concentrations: 100 nM and 1000 nM (sheet 'Samples'), n = 1
[14] = test system: MAPK7; set-up: species or system human, MV4-11 + K-562 + COLO205 + SK-N-BE2 + OVCAR-8; conditions: read-out: apparent Kd, compound concentrations: 100 nM and 1000 nM (sheet 'Samples'), n = 1
[15] = test system: PIK3C2B; set-up: species or system human, MV4-11 + K-562 + COLO205 + SK-N-BE2 + OVCAR-8; conditions: read-out: apparent Kd, compound concentrations: 100 nM and 1000 nM (sheet 'Samples'), n = 1
[16] = test system: SPR; set-up: species or system human, MV4-11 + K-562 + COLO205 + SK-N-BE2 + OVCAR-8; conditions: read-out: apparent Kd, n = 1
[17] = test system: PRKD1; set-up: species or system human, MV4-11 + K-562 + COLO205 + SK-N-BE2 + OVCAR-8; conditions: read-out: apparent Kd, n = 1
[18] = test system: HSP90B1; set-up: species or system human, MV4-11 + K-562 + COLO205 + SK-N-BE2 + OVCAR-8; conditions: read-out: apparent Kd; compound concentrations:100 nM and 1000 nM (sheet 'Samples'); n = 1
[19] = test system: TESK2; set-up: species or system human, MV4-11 + K-562 + COLO205 + SK-N-BE2 + OVCAR-8; conditions: read-out: apparent Kd; compound concentrations:100 nM and 1000 nM (sheet 'Samples'); n = 1
[20] = test system: AAK1; conditions: compound concentrations:3nM, 10nM, 30nM, 100nM, 300nM, 1000nM, 3000nM, 30000nM,R2:0.99102510116180997,slope:1.0759365754475601,EC50 Standard Error, by the legend:Standard error of the EC50 estimation as provided by the drc package.
[21] = compound concentrations:100 nM and 1000 nM (sheet 'Samples')

## COc1ccc(Nc2ncc(C#N)c(Nc3ccccc3C(N)=O)n2)cc1N1CCN(C)CC1.Cl [GSK1558669A]
[1]; CATDS: 6.9220248980982396E-3
  potency estimated from few doses: 0.752 µM
[2]; CATDS: 7.0439666537016601E-3
  potency estimated from few doses: 0.692 µM
[3]; CATDS: 6.7574361761292799E-3
  potency estimated from few doses: 0.849 µM

## Cn1ncc2c(N)ncnc21 [SKF-18267]
[4]; compound concentrations: 100 nM and 1000 nM (sheet 'Samples'), CATDS: 5.9129989995003003E-3
  potency estimated from few doses: 0.595 µM
[5]; CATDS: 3.54255463702716E-3
  potency estimated from few doses: 1.87 µM
[6]; CATDS: 4.5565133541076702E-3
  potency estimated from few doses: 0.987 µM
[7]; CATDS: 3.9998602619286698E-3
  potency estimated from few doses: 1.34 µM
[8]; CATDS: 4.0094324755209198E-3
  potency estimated from few doses: 1.33 µM
[1]; CATDS: 4.3813441316225901E-3
  potency estimated from few doses: 1.08 µM
[2]; CATDS: 4.5573832930641796E-3
  potency estimated from few doses: 0.986 µM
[9]; compound concentrations: 100 nM and 1000 nM (sheet 'Samples'), CATDS: 3.7102033319592401E-3
  potency estimated from few doses: 1.63 µM
[10]; CATDS: 4.14742483783686E-3
  potency estimated from few doses: 1.22 µM
[11]; CATDS: 4.9126246890692504E-3
  potency estimated from few doses: 0.843 µM
[12]; CATDS: 4.2783500511549997E-3
  potency estimated from few doses: 1.14 µM
[13]; CATDS: 4.32123334572214E-3
  potency estimated from few doses: 1.11 µM
[14]; CATDS: 3.9838262564481702E-3
  potency estimated from few doses: 1.35 µM
[3]; CATDS: 4.6073088162857699E-3
  potency estimated from few doses: 0.964 µM
[15]; CATDS: 6.2624130491241497E-3
  potency estimated from few doses: 0.539 µM
[16]; compound concentrations: 100 nM and 1000 nM (sheet 'Samples'), CATDS: 4.8201807384516803E-3
  potency estimated from few doses: 0.876 µM

## CCn1c(-c2nonc2N)nc2c(-c3ccccc3)ncc(OCCCN)c21.CCn1c(-c2nonc2N)nc2c(-c3ccccc3)ncc(OCCCN)c21.O=C(O)C(F)(F)F.O=C(O)C(F)(F)F [GSK260205A]
[17]; compound concentrations: 100 nM and 1000 nM (sheet 'Samples'), CATDS: 2.9847294929188299E-2
  potency estimated from few doses: 1.34 µM

## O=C1NC(=O)C(N2CCc3ccccc32)=C1c1ccccc1Cl [SB-373598]
[17]; [21]
  potency estimated from few doses: 1.58 µM

## Cc1cccc(-c2nc(Nc3ccncc3)c3sccc3n2)n1 [GW869641X]
[18]
  potency estimated from few doses: 1.25 µM
[19]
  potency estimated from few doses: 1.88 µM

## CCn1c(-c2nonc2N)nc2c(C#CC(C)(C)O)nc(OCCN)cc21.CCn1c(-c2nonc2N)nc2c(C#CC(C)(C)O)nc(OCCN)cc21.Cl.Cl [GSK902056A]
[18]
  potency estimated from few doses: 0.769 µM

## Cl.NCc1ccc(-c2nc(-c3ccc(Cl)c(O)c3)c(-c3ccncc3)[nH]2)cc1 [SB-476429-A]
[16]; [21]
  potency estimated from few doses: 0.0323 µM

## TAK659
[20]
  EC50: 0.997 µM
[20]; read-out: apparent Kd
  Kd: 0.72 µM

## CNCc1ccc(-c2cc(-c3nc(-c4ccc(S(=O)(=O)C(C)C)cc4)cnc3N)on2)cc1 [VE-822]
[4]; [21]
  potency estimated from few doses: 0.764 µM

## Cl.Cl.NC(CNC(=O)c1cc(Br)c(-c2ccnc3[nH]ccc23)s1)c1ccccc1.NC(CNC(=O)c1cc(Br)c(-c2ccnc3[nH]ccc23)s1)c1ccccc1 (stereo not shown) [GSK1322949A]
[11]; CATDS: 3.2066551551393298E-2
  potency estimated from few doses: 1.04 µM

## CCn1c(-c2cccnc2O)nc2cnccc21 [SB-736715]
[6]; CATDS: 1.18043457558384E-2
  potency estimated from few doses: 2.29 µM

## O=C1N=C(NCCCc2ccccc2)S/C1=C\c1ccc2ncccc2c1 [RO4493941-000]
[8]; CATDS: 5.9450857327724899E-2
  potency estimated from few doses: 1.95 µM

## O=C(O)C(F)(F)F.O=C(O)C(F)(F)F.O=c1[nH]ccc2nc(N[C@@H]3CCCNC3)nc(Nc3ccc(S(=O)(=O)N4CCOCC4)cc3)c12.O=c1[nH]ccc2nc(N[C@@H]3CCCNC3)nc(Nc3ccc(S(=O)(=O)N4CCOCC4)cc3)c12 [GSK2177277A]
[10]; CATDS: 6.4169710439364001E-3
  potency estimated from few doses: 1.55 µM
[12]; CATDS: 7.1783793001346102E-3
  potency estimated from few doses: 0.889 µM

## CC(C)Oc1ccc2c(-c3ccnc(Nc4ccc(N5CCN(C)CC5)cc4)n3)cnn2n1 [GW696155X]
[9]; [21]
  potency estimated from few doses: 0.883 µM

## Nc1nc(Nc2ccccc2)cc(-c2ccc3c(N)n[nH]c3c2)n1 [GSK2225749A]
[19]
  potency estimated from few doses: 1.62 µM

## CC(C)N1CC(=O)N(C)c2cnc(Nc3cccc(S(=O)(=O)CCN4CCOCC4)c3)nc21 [BI00009348]
[13]; CATDS: 5.27372855942096E-2
  potency estimated from few doses: 1.55 µM

## CNc1nccc(-c2ccc3c(N)n[nH]c3c2)n1 [GSK2206003A]
[7]; CATDS: 5.0565668903585798E-2
  potency estimated from few doses: 1.58 µM

## CCC(CC)(CC)n1cnc2c(N)ncnc21 [SKF-97620]
[15]; CATDS: 4.5061031673298398E-2
  potency estimated from few doses: 0.395 µM

## CNCC1CCn2c(c(C3=C(c4cn(C)c5ccccc45)C(=O)NC3=O)c3ccccc32)C1 (stereo not shown) [RO0318676-000]
[5]; CATDS: 2.6106742003508401E-2
  potency estimated from few doses: 2.34 µM

## Cl.Cl.Cl.c1ccc(Oc2ccc(Nc3ccnc4cc(-c5ccc(CN6CCNCC6)o5)ccc34)cc2)nc1.c1ccc(Oc2ccc(Nc3ccnc4cc(-c5ccc(CN6CCNCC6)o5)ccc34)cc2)nc1 [GW567142A]
[14]; CATDS: 1.6423654132294602E-2
  potency estimated from few doses: 2.37 µM
